PubChem BioAssay (NCI)
Compounds without any hit were thinned out: in the full panel of roughly 83,000, 20% have a hit.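 The endpoint reported here, percent growth, reads 100 for growth as untreated, 0 for no net growth and -100 for all cells dead.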 The source made the active and inactive calls. Rule for the calls: active = growth percent below 10; inactive = the rest.

What was measured:
Assay in all cases: NCI-60 one-dose screen, 48 h (100 = growth as untreated, 0 = no growth, -100 = all killed)
SK-MEL-2 melanoma = conditions: 10 µM unless noted
EKVX NSCLC = conditions: 10 µM
SN12C renal = conditions: 10 µM unless noted
UO-31 renal = conditions: 10 µM unless noted
TK-10 renal = conditions: 10 µM unless noted
ACHN renal = conditions: 10 µM unless noted
CAKI-1 renal = conditions: 10 µM unless noted
A498 renal = conditions: 10 µM unless noted
CCRF-CEM leukemia = conditions: 10 µM
MOLT-4 leukemia = conditions: 10 µM unless noted

Measured: growth

CCC(C)C1NC(=O)C(CCCCN)NC(=O)C(CCCCN)NC(=O)C(CC(C)C)NC(=O)C(CCCCN)NC(=O)C(C(C)CC)NC(=O)C(C(C)C)NC(=O)C(C(C)CC)NC(=O)C(CCCCN)NC(=O)C(CCCCN)NC(=O)C(C)NC(=O)C(CCCCN)NC(=O)C(CC(C)C)NC1=O (stereo unspecified)
active: ACHN renal 3.79% | CAKI-1 renal 6.74%
inactive: SK-MEL-2 melanoma 28.6% | EKVX NSCLC 13.5% | SN12C renal 12.3% | UO-31 renal 14.6% | TK-10 renal 19.5% | A498 renal 21.8% | CCRF-CEM leukemia 22%

O=C(Nc1cccc(Cn2c(=O)[nH]c3ccc(Oc4ncccn4)cc3c2=O)c1)c1cc(Cl)cc(Cl)c1
inactive: SK-MEL-2 melanoma 55.1% | EKVX NSCLC 72.3% | SN12C renal 59.4% | UO-31 renal 65.6% | TK-10 renal 71.5% | ACHN renal 19.8% | CAKI-1 renal 91% | A498 renal 85.3%

COC(=O)c1ccc2[nH]c(O)c(C(=Nc3ccc(N(C)C(=O)CN4CCN(C)CC4)cc3)c3ccc(CCO)cc3)c2c1
inactive: SK-MEL-2 melanoma 34.9% | EKVX NSCLC 85.5% | SN12C renal 27.8% | UO-31 renal 72.2% | TK-10 renal 65.2% | ACHN renal 74.1% | CAKI-1 renal 33.1% | A498 renal 45.6% | CCRF-CEM leukemia 15.5% | MOLT-4 leukemia 21.4%

C=C1CCC2C3(C)COC(c4ccccc4)OC3CCC2(C)C1C/C=C1/C(=O)OCC1O (stereo unspecified)
inactive: SK-MEL-2 melanoma 66.7% | EKVX NSCLC 104% | SN12C renal 66.7% | UO-31 renal 42.9% | TK-10 renal 105% | ACHN renal 86.7% | CAKI-1 renal 133%

NNC(=O)CNc1ccc2ccccc2c1
inactive: SK-MEL-2 melanoma 98.7% | EKVX NSCLC 105% | SN12C renal 104% | UO-31 renal 70.9% | TK-10 renal 119% | ACHN renal 101% | CAKI-1 renal 106% | A498 renal 107% | CCRF-CEM leukemia 101%

COc1ccc2cnc(N)c(C#Cc3cc(C(=O)Nc4ccc(CN5CCN(C)CC5)c(C(F)(F)F)c4)cnc3C)c2c1
active: UO-31 renal -71.8% | ACHN renal -43.2%
inactive: SK-MEL-2 melanoma 56.8% | EKVX NSCLC 71.8% | SN12C renal 50% | TK-10 renal 27.4% | CAKI-1 renal 33.9% | A498 renal 37.5% | CCRF-CEM leukemia 18.7% | MOLT-4 leukemia 23.7%

O=C1NCCN1/N=C/c1c(Cl)nc2n1CCS2
active: CCRF-CEM leukemia -62.2%
inactive: SK-MEL-2 melanoma 70.2% | EKVX NSCLC 111% | SN12C renal 140% | UO-31 renal 58.6% | TK-10 renal 116% | ACHN renal 108% | CAKI-1 renal 98.7% | A498 renal 156%

O=C(O)c1occ(Cl)c1Cl
inactive: SK-MEL-2 melanoma 120% | EKVX NSCLC 100% | SN12C renal 109% | UO-31 renal 97% | TK-10 renal 111% | ACHN renal 109% | CAKI-1 renal 104% | A498 renal 90.4% | CCRF-CEM leukemia 105% | MOLT-4 leukemia 111%

COc1cc(NC(C)CCCN)c2nc(C)ccc2c1OC (stereo unspecified)
active: MOLT-4 leukemia 6.98%
inactive: SK-MEL-2 melanoma 99.6% | EKVX NSCLC 97.1% | SN12C renal 99% | UO-31 renal 95.7% | TK-10 renal 110% | ACHN renal 105% | CAKI-1 renal 106% | A498 renal 92.7% | CCRF-CEM leukemia 24.8%

O=S(=O)(O)CCI
inactive: SK-MEL-2 melanoma 102% | EKVX NSCLC 119% | SN12C renal 105% | UO-31 renal 95.4% | TK-10 renal 95.7% | ACHN renal 112% | CAKI-1 renal 107% | A498 renal 90.7% | CCRF-CEM leukemia 106%

CCOC(=O)c1c(C)oc2ncnc(Nc3ccc(C(=O)NCCc4ccccc4)cc3)c12
inactive: SK-MEL-2 melanoma 82.5% | EKVX NSCLC 90.4% | SN12C renal 99.4% | UO-31 renal 97.4% | TK-10 renal 102% | ACHN renal 88.7% | CAKI-1 renal 92.6% | A498 renal 77.6% | CCRF-CEM leukemia 81% | MOLT-4 leukemia 105%

CC(=O)Nc1nc(C)c(C(=O)NNS(=O)(=O)c2ccccc2)s1
inactive: EKVX NSCLC 113% | SN12C renal 105% | UO-31 renal 91.8% | TK-10 renal 161% | ACHN renal 115% | CAKI-1 renal 121% | A498 renal 121% | CCRF-CEM leukemia 114% | MOLT-4 leukemia 117%
active: SK-MEL-2 melanoma 2.86%

C#CCCCCCCC[C@@H]1OC(=O)[C@H]([C@@H](C)CC)NC(=O)[C@@H]([C@@H](C)CC)NC(=O)CC(=O)[C@@H]1C
inactive: SK-MEL-2 melanoma 107% | EKVX NSCLC 93.4% | SN12C renal 94.9% | UO-31 renal 60.9% | TK-10 renal 141% | ACHN renal 86.8% | CAKI-1 renal 69.8% | A498 renal 86.6% | CCRF-CEM leukemia 93%

CC1(c2ccc(Br)cc2)NC(=O)NC1=O (stereo unspecified)
inactive: SK-MEL-2 melanoma 122% | EKVX NSCLC 109% | SN12C renal 100% | UO-31 renal 94.9% | TK-10 renal 106% | ACHN renal 104% | CAKI-1 renal 97.8%

O=C(O)/C(Br)=C/c1c[nH]c2ccc(Br)cc12
inactive: SK-MEL-2 melanoma 99% | EKVX NSCLC 119% | SN12C renal 108% | UO-31 renal 88.8% | TK-10 renal 117% | ACHN renal 104% | CAKI-1 renal 97.6% | A498 renal 132% | MOLT-4 leukemia 31.8%
active: CCRF-CEM leukemia -46.1%

O=S(=O)(O)c1ccc2c(c1)Sc1cc(S(=O)(=O)O)ccc1O2
inactive: SK-MEL-2 melanoma 107% | EKVX NSCLC 90.1% | SN12C renal 95.8% | UO-31 renal 97% | TK-10 renal 107% | ACHN renal 112% | CAKI-1 renal 105% | A498 renal 96.6% | CCRF-CEM leukemia 107% | MOLT-4 leukemia 115%

CC(=O)OC1CC2C3CCC4C[C@@H](NC(=O)C=C(C)C)CC[C@]4(C)C3CC[C@]2(C)[C@H]1C(C)N(C)C (stereo partly specified)
inactive: EKVX NSCLC 29.3% | SN12C renal 14.3% | TK-10 renal 48.4% | ACHN renal 21.4% | A498 renal 33.2%
active: SK-MEL-2 melanoma 5.9% | UO-31 renal 8.5% | CAKI-1 renal -19.6% | CCRF-CEM leukemia 0.674%

Nc1nc2c(c3ncncc13)C(c1cccc(C(F)(F)F)c1)Cc1ncncc1-2 (stereo unspecified)
inactive: SK-MEL-2 melanoma 48.2% | EKVX NSCLC 48% | SN12C renal 55.2% | UO-31 renal 51% | TK-10 renal 50.6% | ACHN renal 45% | CAKI-1 renal 34.5% | CCRF-CEM leukemia 13.5% | MOLT-4 leukemia 29.2%
active: A498 renal -6.07%

COC(=O)C(C)[C@H]1CC[C@@H]2[C@]1(C)CC=C1[C@]23C=C[C@]2(C[C@@H](OC(C)=O)CC[C@]12C)C(C(=O)OC)C3C(=O)OC (stereo partly specified)
inactive: SK-MEL-2 melanoma 100% | EKVX NSCLC 86.1% | SN12C renal 100% | UO-31 renal 86.7% | TK-10 renal 109% | ACHN renal 112% | CAKI-1 renal 94.7% | A498 renal 106% | CCRF-CEM leukemia 74.4% | MOLT-4 leukemia 46.7%

CC[C@@H](C)/C=C(C)/C=C/C(=O)c1c(O)c(-c2ccc(OC(=O)[C@@]34CC[C@@](C)(C(=O)O3)C4(C)C)cc2)cn(O)c1=O
inactive: SK-MEL-2 melanoma 17.8% | EKVX NSCLC 22.3% | SN12C renal 30.4% | TK-10 renal 44.9% | A498 renal 49.8%
active: UO-31 renal -26.4% | ACHN renal 9.64% | CAKI-1 renal -27%

COc1ccc(C2CC(=O)c3c(O)cc(OC4OC(COC5OC(C)C(O)C(O)C5O)C(O)C(O)C4O)cc3O2)cc1O (stereo unspecified)
inactive: EKVX NSCLC 100% | SN12C renal 108% | UO-31 renal 95.3% | TK-10 renal 110% | ACHN renal 117% | CAKI-1 renal 105% | A498 renal 132% | CCRF-CEM leukemia 106% | MOLT-4 leukemia 113%
active: SK-MEL-2 melanoma -1.88%

COc1cc(OC)c(NC(=O)n2ncc3cc(Nc4ncnc5ccccc45)ccc32)cc1Cl
inactive: SK-MEL-2 melanoma 102% | EKVX NSCLC 33% | SN12C renal 95.6% | UO-31 renal 64.1% | TK-10 renal 30.8% | ACHN renal 55.1% | CAKI-1 renal 53.6% | A498 renal 54.2% | CCRF-CEM leukemia 102% | MOLT-4 leukemia 96.3%

CCC(C)(C)c1ccc(OCCCCCCN2CCNCC2)cc1
inactive: SK-MEL-2 melanoma 96.9% | EKVX NSCLC 115% | SN12C renal 88.2% | UO-31 renal 63.5% | TK-10 renal 90.4% | ACHN renal 42.6% | CAKI-1 renal 70% | A498 renal 71.2% | MOLT-4 leukemia 10.4%
active: CCRF-CEM leukemia 4.24%

O=C1Nc2ccccc2/C1=C/c1cn(CC(O)Cn2cc(/C=C3\C(=O)Nc4ccccc43)c3ccccc32)c2ccccc12 (stereo unspecified)
active: SK-MEL-2 melanoma -57.6% | EKVX NSCLC -62.3% | SN12C renal -53.6% | UO-31 renal -9.18% | TK-10 renal -15.1% | ACHN renal -68.4% | CAKI-1 renal 9.83% | A498 renal -73.2% | CCRF-CEM leukemia -30.6% | MOLT-4 leukemia -29.4%

Cc1ccnc2c(NC(C)CCCN)cc(O)c(O)c12 (stereo unspecified)
inactive: SK-MEL-2 melanoma 91.9% | EKVX NSCLC 93.8% | SN12C renal 27.2% | UO-31 renal 83.7% | TK-10 renal 109% | ACHN renal 99.5% | CAKI-1 renal 89.3% | A498 renal 93.5% | CCRF-CEM leukemia 39.6%

C/C(=N\Nc1cccc(Cl)n1)c1ccccn1
active: EKVX NSCLC 5.56% | UO-31 renal -1.99% | ACHN renal 6.24% | A498 renal -1.3% | CCRF-CEM leukemia 6.2% | MOLT-4 leukemia 4.01%
inactive: SK-MEL-2 melanoma 21% | SN12C renal 13.6% | TK-10 renal 22.7% | CAKI-1 renal 12.7%

c1cc(C2CCCCC2)ccc1OCCCCCCN1CCNCC1
active: ACHN renal -7.79% | CCRF-CEM leukemia -51.7%
inactive: SK-MEL-2 melanoma 87.8% | EKVX NSCLC 90.5% | SN12C renal 59.1% | UO-31 renal 56.6% | TK-10 renal 57% | CAKI-1 renal 55.7% | A498 renal 61.5%

COc1ccc(C(=O)CN2C(=O)NC(c3ccccc3)(c3ccccc3)C2=O)cc1
inactive: SK-MEL-2 melanoma 99.6% | EKVX NSCLC 98.9% | SN12C renal 101% | UO-31 renal 71.2% | TK-10 renal 117% | ACHN renal 104% | CAKI-1 renal 93.6% | A498 renal 70.5% | CCRF-CEM leukemia 94.8%

c1ccc(C(=NNc2nc3ccccc3o2)c2ccccn2)nc1
inactive: SK-MEL-2 melanoma 37.7% | SN12C renal 16.1% | TK-10 renal 41.8% | MOLT-4 leukemia 12.3%
active: EKVX NSCLC 8% | UO-31 renal 2.19% | ACHN renal 8.01% | CAKI-1 renal 5.09% | A498 renal -27% | CCRF-CEM leukemia 3.17%
